Test results: PubChem BioAssay AID1159580 (chemical genetic matrix, 2015)
Values joined by “and” are separate entries in the source; they are usually repeats but may differ in a detail not shown here. Identical values can stand only once. Out of some 5,500 compounds screened, about 2,000 (36%) were called active. About 18% were inconclusive and are not listed. Rule as the data show it: active = normalized growth mostly below about 0.91 (no sharp cut-off); inconclusive = no clear call, values can overlap the other calls; inactive = mostly above about 0.92. This is one part of the list.

Assay: chemical genetic growth profiling, strain panel (AID 1159580);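 also: tested at 20 µM; growth read once vehicle control cultures reached saturation at 30 °C; 1 = growth at the plate median or of vehicle wells; lower values mean less growth of the strain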
Conditions: S. cerevisiae deletion strains, growth OD

Measured: normalized growth

CC(C)CCCC(C)[C@H]1CCC2C3CC=C4C[C@@H](O)CC[C@]4(C)C3CC[C@@]21C (some centres undefined)
inactive: locus YAL021C, strain ccr4, stronger effect = lower value 0.974 | locus YAL026C, strain drs2, stronger effect = lower value 0.96 | locus YAL030W, strain snc1, stronger effect = lower value 0.979 | locus YBL061C, strain skt5, stronger effect = lower value 0.99 | locus YBR009C, strain hhf1, stronger effect = lower value 0.986 | locus YBR021W, strain FUR4, stronger effect = lower value 1.01 | locus YBR023C, strain chs3, stronger effect = lower value 0.989 | locus YBR171W, strain sec66, stronger effect = lower value 0.987 | locus YBR229C, strain ROT2, stronger effect = lower value 1.01 | locus YBR231C, strain swc5, stronger effect = lower value 0.989 | locus YBR279W, strain paf1, stronger effect = lower value 0.951 | locus YCL011C, strain gbp2, stronger effect = lower value 0.972 | locus YCL016C, strain dcc1, stronger effect = lower value 0.994 | locus YCL029C, strain bik1, stronger effect = lower value 0.979 | locus YCL061C, strain MRC1, stronger effect = lower value 0.985 | locus YCL069W, strain vba3, stronger effect = lower value 0.964 | locus YCR088W, strain abp1, stronger effect = lower value 0.992 | locus YDL005C, strain med2, stronger effect = lower value 0.976 | locus YDL035C, strain GPR1, stronger effect = lower value 1.03 | locus YDL040C, strain nat1, stronger effect = lower value 0.986 | locus YDL074C, strain BRE1, stronger effect = lower value 1.03 | locus YDL101C, strain DUN1, stronger effect = lower value 1.01 | locus YDL134C, strain PPH21, stronger effect = lower value 1.03 | locus YDL185W, strain tfp1, stronger effect = lower value 0.994 | locus YDL192W, strain arf1, stronger effect = lower value 0.992 | locus YDR001C, strain nth1, stronger effect = lower value 0.981 | locus YDR069C, strain doa4, stronger effect = lower value 0.966 | locus YDR101C, strain arx1, stronger effect = lower value 0.962 | locus YDR137W, strain rgp1, stronger effect = lower value 0.916 | locus YDR159W, strain sac3, stronger effect = lower value 0.963 | locus YDR162C, strain NBP2, stronger effect = lower value 1 | locus YDR195W, strain ref2 0.957 | locus YDR297W, strain sur2, stronger effect = lower value 0.985 | locus YDR318W, strain mcm21, stronger effect = lower value 1.01 | locus YDR334W, strain swr1, stronger effect = lower value 0.964 | locus YDR335W, strain msn5, stronger effect = lower value 0.996 | locus YDR388W, stronger effect = lower value 0.988 | locus YDR392W, strain spt3, stronger effect = lower value 0.935 | locus YDR502C, strain sam2, stronger effect = lower value 0.974 | locus YEL003W, strain gim4, stronger effect = lower value 0.982 | locus YEL037C, strain rad23, stronger effect = lower value 0.953 | locus YEL061C, strain CIN8 (second series), stronger effect = lower value 0.965 | locus YEL061C, strain CIN8, stronger effect = lower value 1.01 | locus YER015W, strain faa2, stronger effect = lower value 0.995 | locus YER016W, strain bim1, stronger effect = lower value 0.987 | locus YER110C, stronger effect = lower value 0.991 | locus YER111C, strain swi4, stronger effect = lower value 0.985 | locus YER155C, strain BEM2 (second series), stronger effect = lower value 0.984 | locus YER155C, strain BEM2, stronger effect = lower value 1.01 | locus YER167W, strain BCK2, stronger effect = lower value 1 | locus YFR010W, strain ubp6, stronger effect = lower value 0.961 | locus YGL078C, strain dbp3, stronger effect = lower value 0.996 | locus YGL086W, strain mad1, stronger effect = lower value 0.991 | locus YGL167C, strain pmr1, stronger effect = lower value 0.99 | locus YGL173C, strain kem1, stronger effect = lower value 0.984 | locus YGL227W, strain vid30, stronger effect = lower value 0.99 | locus YGL240W, strain doc1, stronger effect = lower value 0.986 | locus YGL248W, strain PDE1, stronger effect = lower value 1.03 | locus YGL253W, strain hxk2, stronger effect = lower value 0.976 | locus YGR078C, strain PAC10, stronger effect = lower value 1.01 | locus YGR135W, strain pre9, stronger effect = lower value 1 | locus YGR252W, strain gcn5, stronger effect = lower value 0.978 | locus YHR013C, strain ard1, stronger effect = lower value 0.96 | locus YHR027C, strain rpn1, stronger effect = lower value 0.997 | locus YHR030C, strain SLT2, stronger effect = lower value 1.01 and 1.02 | locus YHR079C, strain IRE1 (second series), stronger effect = lower value 0.997 | locus YHR079C, strain IRE1, stronger effect = lower value 1.01 | locus YHR094C, strain hxt1, stronger effect = lower value 0.988 | locus YHR129C, strain ARP1, stronger effect = lower value 0.999 | locus YHR142W, strain chs7, stronger effect = lower value 0.956 | locus YHR200W, strain rpn10, stronger effect = lower value 0.995 | locus YIL066C, strain RNR3, stronger effect = lower value 1.01 | locus YIL073C, strain SPO22, stronger effect = lower value 1 | locus YIL125W, strain kgd1, stronger effect = lower value 0.99 | locus YIR030C, strain dcg1, stronger effect = lower value 0.987 | locus YJL092W, strain hpr5, stronger effect = lower value 0.992 | locus YJL095W, strain BCK1 (second series), stronger effect = lower value 0.987 | locus YJL095W, strain BCK1, stronger effect = lower value 1.04 and 1.01 | locus YJL115W, strain asf1, stronger effect = lower value 0.981 | locus YJL129C, strain trk1, stronger effect = lower value 0.968 | locus YJL134W, strain LCB3, stronger effect = lower value 1.01 | locus YJL154C, strain vps35, stronger effect = lower value 0.981 | locus YJL164C, strain tpk1, stronger effect = lower value 0.985 | locus YJL166W, strain qcr8, stronger effect = lower value 0.985 | locus YJL168C, strain set2, stronger effect = lower value 1 | locus YJL187C, strain SWE1 (second series), stronger effect = lower value 1.01 | locus YJL187C, strain SWE1, stronger effect = lower value 0.974 | locus YJR043C, strain POL32, stronger effect = lower value 1.01 | locus YJR066W, strain TOR1, stronger effect = lower value 0.987
